Outcome and AC50 data for 38 compounds are collected here from PubChem BioAssay (EPA / NIEHS).

Each structure is given as a SMILES string. “And” between values parts separate entries of the source, which are not always exact repeats. Identical values can stand only once. Inconclusive results are not listed. Some compounds were tested as several samples or in several runs, with calls that do not always agree. The source made the active and inactive calls. The calls were made as follows: active = hit-call score of the fitted dose curve at least 0.9, where 1 is the maximum; inconclusive = response in the unintended direction; inactive = score below 0.9.

For the assay, the target named is Cellular tumor antigen p53 (Homo sapiens) (UniProt P04637). The assay is described as follows: TOX21_p53_BLA_p2_ratio: Tox21 HCT-116 p53 Agonism Beta-lactamase Assay, Ratio, Phase 2 (AID 2283592). An excerpt: TOX21_p53_BLA_p2 is a cell-based, single-readout assay that uses HCT116, a human intestinal cell line, […] in a 1536-well plate.TOX21_p53_BLA_p2_ratio is an assay readout measuring reporter gene via receptor activity and designed using inducible reporter (beta lactamase induction) detected with GAL4 b-lactamase reporter gene. The signal is derived from the ratio of cleaved (ch2) to uncleaved (ch1) reporter gene substrate used as the measure of target activity.Data from the assay component TOX21_p53_BLA_p2_ratio was analyzed into 1 assay endpoint. This assay endpoint, TOX21_p53_BLA_p2_ratio, was analyzed in the positive analysis fitting direction relative to DMSO as the negative control and baseline of activity. Using a type of inducible reporter, gain-of-signal activity can be used to understand changes in the reporter gene as they relate to the gene TP53. Furthermore, this assay endpoint can be referred to as a primary readout, because this assay has produced multiple assay endpoints and this ratio serves a reporter gene function to understand target activity. To generalize the intended target to other relatable targets, this assay endpoint is annotated to the DNA binding intended target family, where the subfamily is tumor suppressor.
Cellular tumor antigen p53 (Homo sapiens), sequence (P04637 whole entry, looked up, the tested form may be a part): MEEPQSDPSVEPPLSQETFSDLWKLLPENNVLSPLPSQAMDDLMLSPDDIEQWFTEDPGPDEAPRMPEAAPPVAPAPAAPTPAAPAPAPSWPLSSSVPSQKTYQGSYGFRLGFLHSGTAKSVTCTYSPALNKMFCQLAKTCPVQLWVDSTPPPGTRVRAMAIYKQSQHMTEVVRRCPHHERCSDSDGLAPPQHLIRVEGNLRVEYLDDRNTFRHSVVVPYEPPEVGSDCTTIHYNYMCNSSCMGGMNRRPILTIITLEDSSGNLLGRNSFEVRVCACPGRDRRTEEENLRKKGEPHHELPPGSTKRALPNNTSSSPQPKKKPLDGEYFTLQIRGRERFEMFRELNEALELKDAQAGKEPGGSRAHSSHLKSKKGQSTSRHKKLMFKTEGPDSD
Thawing Method: Place 14 mL of pre-warmed thaw medium into a 15 mL of conical tub. Remove the vial of cells to be thawed from liquid nitrogen and thaw rapidly by placing at 37C in a water bath with gentle agitation for 1-2 minutes. Decontaminate the vial by wiping with 70% ethanol before opening in a biological safety cabinet. Transfer the vial contents drop-wise into 14 mL of thaw medium in a sterile 15-mL conical tub. Centrifuge cells at 900 rpm for 4 minutes and resuspend in thaw medium. Transfer contents to the T75 tissue culture flask containing Thaw Medium and place flask in a humidified 37C/5% CO2 incubator. Switch to growth medium at first passage.Propagation Method: Aspirate medium, rinse once in DPBS, add 0.25% Trypsin/EDTA and swirl to coat the cell evenly. Add an equal volume of Growth Medium to inactivate Trypsin after 2-3 minutes incubation at 37C. Centrifuge cells at 900 rpm for 4 minutes and resuspend in growth medium. Cell should be passage or fed at least twice a week.Assay Protocol: Harvest cells from culture in growth medium and resuspend in assay medium. 2.2 Dispense 4000 cells/5 uL/well into 1536-well black/clear bottom plates using a Multidrop dispenser. After the cells were incubated at 37C for 5 hours, 23 nL of compounds dissolved in DMSO were transferred to the assay plate by a PinTool resulting in a 217-fold dilution. Incubate the plates for 16 hours at 37C, 5% CO2. Add 1 uL of 6X LiveBLAzer FRET B/G (CCF4-AM) Substrate Mixture to each well using a BioRAPTR dispenser and incubate the plates at room temperature for 2 hours. Measure fluorescence intensity at 460 and 530 nm emission and 405 nm excitation by an Envision detector. Data is expressed as the ratio of 460nm/530nm emissions. Add 4 uL of Cell-titer Glo to each well using BioRAPTR and incubate the plates at room temperature for 2 hours. Measure fluorescence intensity by a VewLux plate reader.
For `CCC[CH2][Sn]([CH2]CCC)([O]C(C)=O)[O]C(C)=O`, the outcome was inactive.

On to `CCOP(=S)(OCC)Oc1cc(-c2ccccc2)on1`, for which the result was inactive. Turning to `Oc1ccc2c3c1O[C@H]1[C@@H](O)C=C[C@H]4[C@H](C2)NCC[C@@]341`, the outcome was inactive. On to `CCCCCCCCCCCCCC[P+](CCCCCC)(CCCCCC)CCCCCC`, for which the half-maximal activity concentration (AC50) (commonly the concentration at which the activity in the assay is half-maximal) was 59.6 µM (active) and 51.8 µM (active); the result was inactive.

`Cc1ccc(Cl)c(O)c1`: the outcome was inactive. Turning to `O=[N+]([O-])c1ccc(Oc2ccc(C(F)(F)F)cc2[N+](=O)[O-])cc1`, the result was inactive. Consider `OC(c1ccccc1)(c1ccccc1)C1CCNCC1`, for which the outcome was inactive. As to `N#CCNCC#N`, the outcome was inactive.

Take `CC(C)(CCl)C(=O)Cl`: the outcome was inactive. Still for that read-out and setting: with `C[N+]1(CCF)[C@@H]2CC[C@H]1CC(OC(=O)C(O)(c1ccccc1)c1ccccc1)C2` (stereo not given in full) the entry was “inactive”. As to `O=[N+]([O-])/C=C/c1ccccc1`, the AC50 was 12 µM (active). For `N=C(N)[Se]`, the result was inactive. The same measure, in the same setting: with `CC1=C2[C@H]3OC(=O)[C@@H](C)[C@@H]3CC[C@@]2(C)C=CC1=O` the entry was “inactive”; with `CNC(C)[C@@H]1CC[C@@H](N)[C@@H](O[C@H]2[C@H](O)[C@@H](O[C@H]3OC[C@](C)(O)[C@H](NC)[C@H]3O)[C@H](N)C[C@@H]2N)O1` (stereo not given in full) (tested in a mixture with another compound), “inactive”.

`Clc1c(Cl)c(Cl)c(Cl)c(Cl)c1Cl`: the result was inactive.

On to `NC1=NC(=O)C(c2ccccc2)O1` (stereo not given), for which the result was inactive. Regarding `C=CCOC(Cn1ccnc1)c1ccc(Cl)cc1Cl` (stereo not given), the outcome was inactive; the AC50 is 76.1 µM (active) and 72.5 µM (active). In the case of `NC(=O)C(Cl)Cl`, the result was inactive. Still for that read-out and setting: with `Clc1ccc(C(Cl)(Cl)Cl)cc1Cl` the entry was “inactive”. Still for that read-out and setting: the value for `BrC(Br)C(Br)(Br)Br` was “inactive”. In the case of `C[C@H]1CNCCc2ccc(Cl)cc21`, the result was inactive. For `CC(N)Cc1ccc2c(c1)OCO2` (stereo not given), the result was inactive. `Cn1cc[n+](C)c1` (tested in a mixture with another compound): the result was inactive. As to `O=C(C[C@@H]1NCCC[C@H]1O)Cn1cnc2cc(Br)c(Cl)cc2c1=O`, the outcome was inactive. On the same count and under the same terms, with `O=C(Cl)CCl` the entry was “inactive”; with `C=CC(=O)OCC(CC)CCCC` (stereo not given), “inactive”; with `COC(=O)C(Cl)C(=O)OC`, “inactive”. Take `O=C(NC(=O)c1ccccc1Cl)Nc1ccc(OC(F)(F)F)cc1`: the result was inactive. Take `N#CCCC#N`: the result was inactive. Turning to `COc1cc(CC(C)N)cc(OC)c1OC` (stereo not given), the outcome was inactive.

Consider `C[N+]1(C)[C@@H]2CC[C@H]1CC(OC(=O)C(CO)c1ccccc1)C2` (stereo not given in full), for which the result was inactive.

For the compound `C=CCc1ccc(OC(=O)Cc2ccccc2)c(OC)c1`, the result was inactive. The same measure, in the same setting: with `CCN(CC)CCO[C@H]1CC[C@@]2(C)C(=CC[C@@H]3[C@@H]2CC[C@]2(C)C(=O)CC[C@@H]32)C1` the entry was “inactive”. In the case of `CN(C)S(=O)(=O)N(SC(F)(Cl)Cl)c1ccccc1`, the AC50 was 26.3 µM (active). Regarding `O=Cc1ccccc1`, the result was inactive. `Oc1cccc[c]1[Hg][Cl]`: the AC50 was 8.58 µM (active). As for `CCCCCc1cc(O)c2c(c1)OC(C)(C)[C@@H]1CCC(C)=C[C@@H]21`, the AC50 was 41.7 µM (active). For the compound `O=[N+]([O-])c1ccc([As](=O)(O)O)cc1`, the outcome was inactive.
